Hit rate of the full screen: of about 360,000 compounds, about 8,200 (2.3%) were called active. Cut-off read from the data, not from the text of the source: active = inhibition above about 27%; inactive = the rest. What follows is part of a selection rich in actives, with near analogues and random picks from the rest.

The target of the assay is Fructose-bisphosphate aldolase (Mycobacterium tuberculosis (strain ATCC 25618 / H37Rv)) (UniProt P9WQA3). Description: M. tuberculosis aldolase activity blockers – biochemical, fluorescence, strain H37Rv, primary screen (AID 588726).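 Note: 0% = vehicle and 100% = reference inhibitor.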 Particulars: purified M. tuberculosis FBA, fluorescence read-out, at 1 µM, hits give high values.
Sequence of Fructose-bisphosphate aldolase (Mycobacterium tuberculosis (strain ATCC 25618 / H37Rv)) (P9WQA3 whole entry, looked up): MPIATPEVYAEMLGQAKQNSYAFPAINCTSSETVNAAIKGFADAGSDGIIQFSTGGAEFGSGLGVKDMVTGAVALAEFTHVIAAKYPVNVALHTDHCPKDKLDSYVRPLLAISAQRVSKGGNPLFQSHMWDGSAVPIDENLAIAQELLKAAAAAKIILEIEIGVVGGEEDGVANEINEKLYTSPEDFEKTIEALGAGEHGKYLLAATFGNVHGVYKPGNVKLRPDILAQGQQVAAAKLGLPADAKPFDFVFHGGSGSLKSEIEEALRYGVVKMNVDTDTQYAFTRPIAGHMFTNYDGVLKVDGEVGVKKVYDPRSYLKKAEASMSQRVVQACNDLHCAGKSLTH
With `COc1ccc(CCNC(=O)c2ccc(NC(=O)CC3SC(N4CCCCC4)=NC3=O)cc2)cc1OC` (configuration not stated), the inhibition (commonly the change of the read-out against control, counted positive when it falls) is 1.72% (inactive).

Take `COc1cc(N)c(Cl)cc1C(=O)OCC(=O)c1ccc2c(c1)NC(=O)CO2`: the inhibition was -2.6% (inactive).

Regarding `C[C@@H]1CN([C@@H](C)CO)C(=O)CCCn2nncc2CO[C@@H]1CN(C)S(=O)(=O)c1ccc(-c2ccccc2)cc1`, the inhibition is -2.99% (inactive).

Regarding `CCc1ccccc1NC(=O)CCOc1ccccc1`, the inhibition was 0.8% (inactive).

With `COc1ccc(-c2[nH]ncc2CN(C)Cc2cc(C)[nH]n2)c(F)c1`, the inhibition is -3.53% (inactive).

Take `Cc1cc(Br)ccc1SCC(=O)OCC(=O)NCc1ccc2c(c1)OCO2`: the inhibition was -1.37% (inactive).

As for `COc1cc2[nH]c(=O)n(CCC(=O)NC3CCN(Cc4ccccc4)CC3)c(=O)c2cc1OC`, the inhibition is 5.35% (inactive).

Take `COCCCn1c(SCC(=O)NC2CCCC2)nnc1-c1ccccc1`: the inhibition was -5.58% (inactive).

Regarding `Cc1cc2oc3ccc(NCCC4CCCN4C)cc3c(=O)c2cc1C` (configuration not stated), the inhibition was -0.55% (inactive).

As for `O=C(NC(=S)Nc1ccccc1C(=O)O)c1ccc(-c2ccc(Br)cc2)o1`, the inhibition is 10.4% (inactive).

Turning to `CC1CCN(C(=O)Cn2cc(C(=O)c3ccco3)c3ccccc32)CC1`, the inhibition is -0.4% (inactive).

Turning to `CCc1c(C)c2ccc(OC3CCCCC3=O)cc2oc1=O` (configuration not stated), the inhibition is 90.5% (active).

Turning to `COCC1CCCN(Cc2cn[nH]c2-c2cc3ccccc3o2)C1` (configuration not stated), the inhibition is 0.03% (inactive).

Take `CCOCCCNC(=O)c1cc2c(=O)n3ccccc3nc2s1`: the inhibition is 184% (active).

For the compound `CSc1c(SCc2ccccc2)cnn(Cc2ccccc2)c1=O`, the inhibition was -0.17% (inactive).

Regarding `CSCCC(NS(=O)(=O)c1ccc(C)cc1)C(=O)N1CCCC1` (configuration not stated), the inhibition is -1.91% (inactive).

For `CCCCCN(C(=O)NC(=O)Nc1ccccc1OC)S(C)(=O)=O`, the inhibition is -0.28% (inactive).

As for `Cc1cc(C)c2c(n1)sc1c(=O)n(-c3ccccc3)c(=O)[nH]c12`, the inhibition is 38.8% (active).

As for `COc1ccc(C2=NS(=O)(=O)N(C)C(C(=O)N(C)Cc3ccccc3)=C2)cc1`, the inhibition is 4.86% (inactive).

On to `Cc1cccc(N2CC(C(=O)Nc3ccccc3N3CCCC3)CC2=O)c1C` (configuration not stated), for which the inhibition was 3.07% (inactive).

`C[n+]1ccc(C(=O)NCc2ccccc2)cc1`: the inhibition was 3.53% (inactive).

On to `C=Cc1ccc(C(=O)N2CCCC(CCC(=O)N3CCN(c4ccccn4)CC3)C2)cc1` (configuration not stated), for which the inhibition is -0.65% (inactive).

Turning to `Cc1ccc(Cc2c(-c3ccco3)nc3ccc(Cl)cn23)cc1`, the inhibition was 6.29% (inactive).

Consider `COc1ccc2[nH]c3c(C)c4cc[n+](C)cc4c(C)c3c2c1`, for which the inhibition is -3.24% (inactive).

In the case of `O=S(=O)(c1ccccc1)c1nc(-c2ccccc2)oc1NCCCN1CCOCC1`, the inhibition is -3.13% (inactive).

On to `FC(F)Oc1ccccc1C1CC(c2ccc(Br)s2)Nc2ncnn21` (configuration not stated), for which the inhibition is 1.95% (inactive).

Turning to `COc1ccc2[nH]c3ccc(OC)cc3c2c1`, the inhibition was 28.3% (active).

Turning to `CCNC(=S)N(CCN(CC)CC)Cc1cc2cc3c(cc2[nH]c1=O)OCCO3`, the inhibition was 22% (inactive).

Consider `OC[C@@H]1CN(Cc2cccs2)C[C@H](n2cnc3c(Nc4ccccc4)ncnc32)O1`, for which the inhibition is 44.8% (active).

For `COc1ccc(C)cc1S(=O)(=O)NCCc1ccccc1`, the inhibition is -6.6% (inactive).

With `COc1ccc2c(c1)C(=C(C#N)C#N)C(=O)N2CCc1ccccc1`, the inhibition was 0.52% (inactive).

Turning to `COc1nc(N=C(N)N)nc2c(C)cccc12`, the inhibition is 32.9% (active).

In the case of `CCN(C(=O)COC(=O)C1CCN(S(=O)(=O)c2ccc(C)c(C)c2)CC1)C1CCS(=O)(=O)C1` (configuration not stated), the inhibition was 4.31% (inactive).

Regarding `CCOC(=O)c1ccc(-c2ccc3ncnc(N(C)Cc4sccc4C)c3c2)o1`, the inhibition is 171% (active).

Take `Cc1cccc(C(=O)N2CCC(c3nc4ccccc4s3)CC2)c1`: the inhibition is -2.02% (inactive).

In the case of `Cc1cc(C)cc(OCC(=O)OCC(=O)NC2CCCC2)c1`, the inhibition was -0.07% (inactive).

On to `CCOc1ccccc1C1C(C(=O)OC)=CN(C)C=C1C(=O)OC`, for which the inhibition is 180% (active).

Turning to `CC(C)C(OC(=O)c1cccs1)C(=O)NC1CCCCC1` (configuration not stated), the inhibition is 3.33% (inactive).

As to `CCCCc1cc(=O)oc2cc(C)cc(OCc3nn[nH]n3)c12`, the inhibition is 183% (active).

Regarding `O=C(c1c(F)cccc1Cl)N1CCN(c2ccccn2)CC1`, the inhibition was 116% (active).

With `Cc1cc(C(=O)OCC(=O)Nc2nnc(C(C)C)s2)c2ccccc2n1`, the inhibition is 1.64% (inactive).

`COCCCNC(=O)CCc1nc2cccnc2n1Cc1ccc(OC)cc1`: the inhibition was -2.9% (inactive).

In the case of `COc1cccc(C2CC(c3cccs3)=NN2C(=O)CSC2=NCCS2)c1OC` (configuration not stated), the inhibition was 6.98% (inactive).

For `Cc1ccccc1OCC(=O)NNC(=O)c1ccc(-n2cncn2)c([N+](=O)[O-])c1`, the inhibition is -1.97% (inactive).

Turning to `O=C(Nc1nccs1)C1CCCN1S(=O)(=O)c1cccc2cccnc12` (configuration not stated), the inhibition was -1.37% (inactive).

With `COc1ccc(C2NC(=O)c3ccccc3N2)cc1` (configuration not stated), the inhibition was 67% (active).

For the compound `COc1ccc(NC(=O)N2CCCC(C(=O)Nc3ccccc3OC)C2)cc1` (configuration not stated), the inhibition was 1.71% (inactive).

Turning to `CC(=O)N(CN1C(=O)C2C3C=CC(C3)C2C1=O)c1cccc(Cl)c1` (configuration not stated), the inhibition was -0.27% (inactive).

Consider `N#Cc1c(N2CCCCC2)nc(N)c2c(N)nc(SCC(=O)O)cc12`, for which the inhibition was 29.2% (active).

As for `CCn1c(=N)c(S(=O)(=O)c2ccc(F)cc2)cc2c(=O)n3ccccc3nc21`, the inhibition is 20.8% (inactive).

For the compound `Cc1cc(=O)oc2c(C)c(OCC(=O)N3CCN(Cc4ccc5c(c4)OCO5)CC3)ccc12`, the inhibition is 20.6% (inactive).

`COc1cc2c(cc1OC)C1C(=O)c3cc(OS(C)(=O)=O)c(OC)cc3C1N(C)C2=O` (configuration not stated): the inhibition is 3.73% (inactive).

With `CN(C(=O)CSc1nnc(N)s1)c1c(N)n(Cc2ccccc2)c(=O)[nH]c1=O`, the inhibition was 1.14% (inactive).

Turning to `CC(C)(C)NC(=O)c1cc(NC(=O)c2ccco2)cc(NC(=O)c2ccco2)c1`, the inhibition was 1.27% (inactive).

For the compound `CC1CCCC(NC(=O)COC(=O)[C@@H]2CC(O)CN2S(=O)(=O)c2ccc3c(c2)OCCO3)C1C` (some centres not stated), the inhibition is 0.53% (inactive).

In the case of `Cc1sc2nc(SCCO)n(-c3ccccc3)c(=O)c2c1C`, the inhibition is 1.67% (inactive).

As for `Cc1cc(C)nc(Nc2n[nH]c(-c3ccccc3N)n2)n1`, the inhibition is 15.2% (inactive).

Turning to `CCOC1CS(=O)(=O)CC1OCC` (configuration not stated), the inhibition is -0.21% (inactive).

`O=C(O)c1cccnc1Sc1ncnc2sc3c(c12)CCC3`: the inhibition is 53.6% (active).

Turning to `C=CCn1c(COc2ccc(F)cc2)nnc1SCC(=O)Nc1cccc(S(N)(=O)=O)c1`, the inhibition is 0.32% (inactive).

`COc1ccc(CNC(=O)c2cc(C(=O)C3CC3)c[nH]2)cc1`: the inhibition is 5.17% (inactive).

Regarding `CC1CN(c2cc(=O)n(Cc3ccc(F)cc3)c(=O)[nH]2)CC(C)O1` (configuration not stated), the inhibition was -1.34% (inactive).

For `CC1=C(C(=O)OC2CCCCC2)C(c2cccnc2)n2ncnc2N1` (configuration not stated), the inhibition was 1.05% (inactive).

Regarding `Cc1ccc(NC(=O)CCCNC(=O)c2ccc(Cl)cc2)cc1S(=O)(=O)N1CCOCC1`, the inhibition is 1.07% (inactive).

Turning to `O=c1c2cc([N+](=O)[O-])ccc2nc2n1CCC2`, the inhibition was 3.1% (inactive).

For `COC(=O)c1cc(C(=O)NC(C)C2CC3CCC2C3)cc([N+](=O)[O-])c1` (configuration not stated), the inhibition is 6.2% (inactive).

Turning to `CN(CCc1ccccn1)C(=O)CCC1CCCN(Cc2ccccc2OC(F)F)C1` (configuration not stated), the inhibition is 5.01% (inactive).

With `COc1cccc(NC(=O)CN(C)C(=O)Cc2ccc(Cl)cc2Cl)c1`, the inhibition was -2.96% (inactive).

For `CC(C)(C)CN1CCNC(=O)C1CC(=O)NC1Cc2ccccc2C1` (configuration not stated), the inhibition is 1.64% (inactive).

For the compound `CC(C)COP(=O)(c1ccc(N(C)C)cc1)C(Nc1ccccc1)c1cccnc1` (configuration not stated), the inhibition is 6.04% (inactive).

Consider `CCc1nc(N2CCN(C(C)=O)CC2)c2c3c(sc2n1)CCCC3`, for which the inhibition is -1.16% (inactive).

For the compound `COc1ccccc1N1N=C(c2cccs2)CC1c1ccccc1` (configuration not stated), the inhibition was 39.5% (active).

For the compound `CC(C)(C)n1nnc(CCc2nnn(C(C)(C)C)n2)n1`, the inhibition is 2.81% (inactive).

In the case of `O=C(NCc1ccccc1)c1onc(CSc2nc3ccccc3[nH]2)c1C(=O)NCc1ccccc1`, the inhibition is 27.9% (active).

`COc1cccc(NC(=O)CC(c2ccc(OC(C)C)cc2)c2ccccc2OC)c1` (configuration not stated): the inhibition was 1.51% (inactive).

On to `Clc1cccc(-c2nc3nc4ccccc4nc3n2Cc2ccco2)c1`, for which the inhibition was 17.8% (inactive).

Turning to `CCOC(=O)Cc1ncccc1C(=O)Nc1ccc(OC)cc1`, the inhibition is -0.27% (inactive).

Consider `C=CCc1c(C)nc2cc(-c3ccccc3)[nH]n2c1=O`, for which the inhibition is 33.2% (active).

On to `Cc1cc(C)cc(NC(=O)C(OC(=O)c2ccc(O)cc2)c2ccccc2)c1` (configuration not stated), for which the inhibition is 2.39% (inactive).

Turning to `COc1ccccc1NC(=O)CCC(=O)OC(C)C(=O)c1ccccc1` (configuration not stated), the inhibition was 2.76% (inactive).

Consider `CC(=O)Nc1ccc(S(=O)(=O)Nc2cc(C)cn(Cc3ccc(C)cc3)c2=O)cc1`, for which the inhibition is -0.45% (inactive).

Take `COC(=O)C1=C(C)N(C)C(=S)NC1c1cc(OC)ccc1OC` (configuration not stated): the inhibition is 2.6% (inactive).

`CCCCSc1nnc(-c2ccc(C)cc2)o1`: the inhibition is 3.13% (inactive).

Take `CCC12CN3CC(CC)(CN(C1)C31C(=O)N(C)c3ccc(C)cc31)C2=O` (configuration not stated): the inhibition is -4.48% (inactive).

As for `O=C(NCc1cccnc1)c1cc(C2CCCN(C(=O)C3CCCCC3)C2)on1` (configuration not stated), the inhibition is 1.09% (inactive).

`CCOC(=O)c1c(C)c(C(=O)NCCc2ccc(S(N)(=O)=O)cc2)c(C)n1CC`: the inhibition is -2.42% (inactive).

For the compound `CC(NCCc1ccc(S(N)(=O)=O)cc1)C(=O)NCc1ccccc1` (configuration not stated), the inhibition is 0.46% (inactive).

Consider `Cc1cc(C)c2c(NC(=O)C3CC3)nn(C)c2n1`, for which the inhibition is 46.1% (active).

In the case of `CCC(C)N(C(=O)CSc1ncnc2c1cnn2-c1ccccc1)C1CCS(=O)(=O)C1` (configuration not stated), the inhibition was -2.78% (inactive).

On to `Cc1ccc(CN2CCC(N3CCC(C(=O)NCC4CCCO4)CC3)CC2)o1` (configuration not stated), for which the inhibition was -1.69% (inactive).

As for `CCCCNC(=O)N1CCCC(N(C)CCc2ccc(OC)c(OC)c2)C1` (configuration not stated), the inhibition is 3% (inactive).

Take `COc1ccc(NC(=O)CN(C)C(=O)c2cc(-c3ccc(C)o3)nc3ccccc23)cc1`: the inhibition was 71.2% (active).

The record behind these values is PubChem BioAssay AID588726 (The Scripps Research Institute Molecular Screening Center, 2011).
